Growth data for 14 compounds are collected here from PubChem BioAssay (NCI).

Compounds without any hit were thinned out: in the full panel of roughly 83,000, 20% have a hit.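 The test compound was applied at a single concentration to cells in 96-well plates for 48 hours, and percent growth was recorded.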 Unmarked numbers belong to inactive results. Activity calls are given as the source filed them. How the source made its calls: active means growth percent below 10; inactive means the rest.

Some test systems named below: T-47D breast; BT-549 breast; MDA-MB-435 melanoma; SW-620 colon; MCF7 breast; HCT-116 colon; HCC-2998 colon; KM12 colon.
What all share (assay): NCI-60 one-dose screen, 48 h (100 = growth as untreated, 0 = no growth, -100 = all killed)
Conditions in all cases: 10 µM unless noted

For `N#C/C(=C/c1ccc([N+](=O)[O-])cc1)n1nnc2cc(F)c(F)cc21`, the growth in the test on T-47D breast was 11.6%; in the test on BT-549 breast it was 77.3%; with MDA-MB-435 melanoma it was 64.2%; in the test with SW-620 colon, 59.7%; in the test on MCF7 breast, 8.8% (active); with HCT-116 colon it was 5.65% (active). The growth in the test with HCC-2998 colon was 70.5%; with KM12 colon, 13.1%.
For the compound `COC(=O)CNC(=O)[C@H](Cc1ccccc1)NCc1ccncc1`, the growth was 89.6% in the test with T-47D breast; 96.4% with BT-549 breast; 110% in the test with MDA-MB-435 melanoma; 102% in the test with SW-620 colon; 92.9% with MCF7 breast; 100% in the test on HCT-116 colon. In addition, the growth in the test on HCC-2998 colon and with KM12 colon was 103% in each case.
Regarding `O=C(CCCCC1CCSS1)Nc1ncnc2n[nH]c(-c3ccc(Oc4ccccc4)cc3)c12` (configuration not stated), the growth in the test with T-47D breast is 73.7%; in the test on BT-549 breast it was 118%; in the test on MDA-MB-435 melanoma, -28.4% (active); with SW-620 colon, 111%; in the test with MCF7 breast it was 43.2%; in the test with HCT-116 colon, 36.7%. Besides, the growth in the test with HCC-2998 colon is 103%; in the test with KM12 colon, 70.5%.
For `COc1cc(N2C(=O)[C@H](O)C2c2ccc(SC)cc2)cc(OC)c1OC` (some centres not stated), the growth with T-47D breast was 49.2%; in the test on BT-549 breast, -6.32% (active); with MDA-MB-435 melanoma it was -39.5% (active); in the test with SW-620 colon, 23.7%; in the test on MCF7 breast, 13.5%; in the test with HCT-116 colon, 1.16% (active). Moreover, the growth was 26.1% in the test with HCC-2998 colon and 11.8% with KM12 colon.
With `CC(C)(C)n1cc(-c2ccnc(NCCCNS(=O)(=O)c3ccc(F)cc3)c2)c(-c2cccc(F)c2)n1`, the growth in the test with T-47D breast was 24.6%; in the test with BT-549 breast, 50.2%; with MDA-MB-435 melanoma it was 73.8%; in the test with SW-620 colon it was 22.4%; in the test on MCF7 breast it was 41.2%; with HCT-116 colon, 37%. Moreover, the growth in the test with HCC-2998 colon was 54.7%; in the test with KM12 colon, 40.9%.
For `O=C(NCCCCNC(=O)OCc1ccc2c(Cl)cc(Cl)c(O)c2n1)OCc1ccc2c(Cl)cc(Cl)c(O)c2n1`, the growth in the test on T-47D breast is 61%; with BT-549 breast, 15.3%; with MDA-MB-435 melanoma, -48.7% (active); with SW-620 colon, 19.5%; with MCF7 breast it was 13.7%; with HCT-116 colon, 7.49% (active). The growth with HCC-2998 colon is 18.5%; in the test on KM12 colon it was 6.41% (active).
Regarding `CN1C(=O)N(C)C2Nn3c(s/c(=C\c4ccc(C(F)(F)F)cc4)c3=O)=NC21` (configuration not stated), the growth in the test on T-47D breast is 107%; with BT-549 breast, 113%; in the test with MDA-MB-435 melanoma, 91.4%; in the test with SW-620 colon it was 101%; in the test on MCF7 breast, 92%; in the test on HCT-116 colon it was 107%. The growth is 113% in the test with HCC-2998 colon and 99.7% in the test on KM12 colon.
For the compound `O=C(c1cc2ccccc2o1)c1nn(-c2ccccc2)/c(=N/N=Cc2cn(-c3ccccc3)nc2-c2cc3ccccc3oc2=O)s1`, the growth with T-47D breast is 92.9%; in the test on BT-549 breast it was 108%; in the test with MDA-MB-435 melanoma, 81.1%; in the test on SW-620 colon, 97.1%; with MCF7 breast it was 83.1%; in the test with HCT-116 colon, 89.8%. Also, the growth is 104% in the test with HCC-2998 colon and 96.5% in the test on KM12 colon.
As to `CCCCN[C@H]1CC[C@@]2(C)[C@@H](CC[C@@]3(C)[C@H]2[C@H](O)C[C@H]2/C(=C(\CCC=C(C)C)C(=O)OC)[C@@H](OC(C)=O)C[C@@]23C)[C@@H]1C`, the growth in the test with T-47D breast was 105%; in the test with BT-549 breast, 93.5%; in the test with MDA-MB-435 melanoma, 98%; in the test with SW-620 colon, 95.9%; in the test on MCF7 breast it was 90.8%; with HCT-116 colon, 102%. The growth in the test with HCC-2998 colon was 99.3%; in the test on KM12 colon, 104%.
As for `CN(C)C1CCN(Cc2ccc(NC(=O)c3cncc(C#Cc4cnc(N)c5ncccc45)c3)cc2C(F)(F)F)CC1`, the growth with T-47D breast was 93.7%; with BT-549 breast, 104%; with MDA-MB-435 melanoma it was -2.09% (active); in the test on SW-620 colon, 68.1%; in the test with MCF7 breast, 73.6%; with HCT-116 colon, 86.7%. The growth in the test with HCC-2998 colon was 99.6%; with KM12 colon, 9.65% (active).
Regarding `CCOC(=O)c1ccc2[nH]c(O)c(C(=Nc3ccc(N(C)C(=O)CN4CCN(C)CC4)cc3)c3ccccc3)c2c1`, the growth in the test with T-47D breast was 21.6%; in the test with BT-549 breast, -75.9% (active); in the test on MDA-MB-435 melanoma it was -42% (active); in the test on SW-620 colon it was -34.4% (active); in the test on MCF7 breast, -63.9% (active); in the test on HCT-116 colon it was -38.8% (active). Further, the growth is -55.2% (active) in the test with HCC-2998 colon and -33.4% (active) in the test with KM12 colon.
As for `COc1ccc(/C(C)=C(/c2ccc(OCCCN(C)C)cc2)c2ccc(OC(=O)Cc3ccccc3)cc2)cc1`, the growth in the test with T-47D breast was 38.2%; in the test on BT-549 breast it was 76.5%; in the test with MDA-MB-435 melanoma it was 71.9%; with SW-620 colon, 91.8%; in the test with MCF7 breast it was 25.4%; in the test on HCT-116 colon it was 57.4%. Further, the growth with HCC-2998 colon is 86.7%; in the test with KM12 colon, 73.9%.
Consider `CCN1C(=O)N(CC)C2C1NN=c1s/c(=C\c3cccc([N+](=O)[O-])c3)c(=O)n12` (configuration not stated), for which the growth in the test on T-47D breast was 59.3%; in the test on BT-549 breast, 12.5%; in the test on MDA-MB-435 melanoma, -30.4% (active); with SW-620 colon, 21.1%; in the test with MCF7 breast it was 17.1%; in the test with HCT-116 colon, 11%. The results for the growth with HCC-2998 colon and in the test with KM12 colon were 15.9% and 12.1%, respectively.
Turning to `COc1ccc(-c2nnc3n(C)c(=O)c4ccccc4n23)cc1N`, the growth was 24.2% in the test with T-47D breast; 31.2% in the test with BT-549 breast; -19.6% (active) with MDA-MB-435 melanoma; 20.3% with SW-620 colon; 18.6% in the test with MCF7 breast; 20.2% in the test with HCT-116 colon. In addition, the values for the growth in the test on HCC-2998 colon and in the test with KM12 colon were 49.7% and 28.3%, respectively.
